# Laboratory results taken from the supplement of paper PMC6555819.
# Experiments:
# Test in all cases: PBM binding z-score (relative to random genomic background probes); higher = stronger binding; sequences stand for … in GC…GCGATTGACAGCGTAGAATGAAGG
# [1] = system: FXR:RXRa (NR concentration 270 nM, RXRa partner concentration 90 nM)
# How it was run: (§1)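 Custom Agilent 4×180K protein-binding microarrays carried double-stranded probes, each with a 34-nt variable region. These regions held direct-repeat seeds, single-nucleotide variants, half-site ablations and random human genomic background sequences. Ligand-free nuclear receptor dimers were incubated on the arrays for 1 h, antibodies against each partner (one per run) detected binding, and scanned fluorescence was regression-normalized. Binding z-scores take the random background probes as reference.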
# [2] = system: LXRa:RXRa (NR concentration 270 nM, RXRa partner concentration 90 nM)
# How it was run: as §1
# [3] = system: LXRa homodimer (NR concentration 270 nM)
# How it was run: as §1
# [4] = system: LXRb:RXRa (NR concentration 270 nM, RXRa partner concentration 90 nM)
# How it was run: as §1
# [5] = system: LXRb homodimer (NR concentration 270 nM)
# How it was run: as §1
# [6] = system: PPARa:RXRa (NR concentration 270 nM, RXRa partner concentration 90 nM)
# How it was run: as §1
# [7] = system: PPARg:RXRa 270nM:90nM, anti-RXR (NR concentration 270 nM, RXRa partner concentration 90 nM)
# How it was run: as §1
# [8] = system: PPARg:RXRa 30nM:10nM, anti-RXR (NR concentration 30 nM, RXRa partner concentration 10 nM)
# How it was run: as §1
# [9] = system: PPARg:RXRa 90nM:30nM, anti-RXR (NR concentration 90 nM, RXRa partner concentration 30 nM)
# How it was run: as §1
# [10] = system: PPARg:RXRa DBDmut IVT, anti-RXR (DBD mutation: RXRa K156A/R161A, NR concentration 270 nM, RXRa partner concentration 90 nM)
# How it was run: as §1
# [11] = system: PPARg:RXRa IVT, anti-PPARg (NR concentration 270 nM, RXRa partner concentration 90 nM)
# How it was run: as §1
# [12] = system: PPARg DBDmut:RXRa IVT, anti-PPARg (DBD mutation: PPARg1 K132A/R137A, NR concentration 270 nM, RXRa partner concentration 90 nM)
# How it was run: as §1
# [13] = system: PPARg DBDmut IVT, anti-PPARg (DBD mutation: PPARg1 K132A/R137A, NR concentration 270 nM)
# How it was run: as §1
# [14] = system: PPARg homodimer (NR concentration 180 nM)
# How it was run: as §1
# [15] = system: PXR:RXRa (NR concentration 270 nM, RXRa partner concentration 90 nM)
# How it was run: as §1
# [16] = system: PXR homodimer (NR concentration 270 nM)
# How it was run: as §1
# [17] = system: RARa:RXR (NR concentration 270 nM, RXRa partner concentration 90 nM)
# How it was run: as §1
# [18] = system: RARa homodimer (NR concentration 270 nM)
# How it was run: as §1
# [19] = system: RARb:RXRa (NR concentration 270 nM, RXRa partner concentration 90 nM)
# How it was run: as §1
Sequence,PBM binding z-score [1],PBM binding z-score [2],PBM binding z-score [3],PBM binding z-score [4],PBM binding z-score [5],PBM binding z-score [6],PBM binding z-score [7],PBM binding z-score [8],PBM binding z-score [9],PBM binding z-score [10],PBM binding z-score [11],PBM binding z-score [12],PBM binding z-score [13],PBM binding z-score [14],PBM binding z-score [15],PBM binding z-score [16],PBM binding z-score [17],PBM binding z-score [18],PBM binding z-score [19]
CCTAGTTGGTCAGGAGGTCCCACACCGGATATGA,0.0406,-0.213,0.429,-0.248,0.251,-0.0736,0.194,-0.0977,-0.144,0.207,0.483,-0.124,-0.0969,1.06,-0.0476,0.63,-0.0305,0.95,0.64
CCGACTGGGGCAAAGGTTACGATACTCAGTACGA,1.82,1.6,-0.076,2,-1.04,5.62,9.56,9.53,11.7,4.56,6.38,0.809,0.584,4,2.51,-0.536,4.39,-0.413,2.57
CGTCCAAGGTCAATTCTAGGTCAGTGAAAGCATT,6.85,5.63,3.88,4.73,2.2,5.01,4.59,1.17,3.25,3.48,4.72,0.615,0.0326,7.64,4.96,1.82,6.11,1.9,5.19
GATACAGGGTCAAGGCCAGAATACGCGTATTGAT,6.98,4.25,0.231,4.25,0.223,5.84,5.74,2.61,4.58,2.36,4.04,0.884,0.396,2.82,3.9,0.4,4.79,0.95,4.6
ATCTCTAGGTCAAAGTTCAGTGAATCCCGAGGAT,5.79,6.34,6.95,4.67,3.69,6.3,9.63,10.4,10.7,6.47,6.91,3.49,3.22,3.06,5.29,2.76,6.71,1.52,4.58
CGAACTAGGTCAGAGCAGGACAGTGAAGGATGAT,1.33,0.722,-0.112,0.261,-0.67,3.19,5.01,2.43,4.19,7.51,7.58,2.72,2.03,0.79,1.15,-0.0767,1.54,-0.158,2.94
GCATACGGGTCAAAGGTTATAGCATGAATAGAAT,7.92,5.85,0.463,5.74,0.733,7.06,9.95,10.1,11.7,4.64,6.5,1.34,2.31,3.95,6.29,0.519,8.51,0.512,4.49
TAGCCTAGGTGATTGGGCCAGTATAGTACGCATC,-0.581,-0.692,-0.293,-0.59,-0.51,-0.146,-0.141,-0.21,-0.578,0.598,1.35,-0.207,-0.683,-0.347,-0.55,-0.684,-0.276,-0.504,-0.13
GGAACGGGGGCATTCGAGTTGATAGCATGGCGAT,3.01,4.03,0.603,4.98,6.54,3.99,4.08,1.54,3.65,3.24,5.37,8.85,10.9,1.37,5.15,3.02,2.94,0.259,2.9
CCTTACGGGTCACGGTTATAGCACGGGTGGTACG,5.96,4.01,0.000447,3.23,-0.179,5.56,5.89,2.69,4.69,3,4.79,0.0456,-0.518,2.07,3.68,-0.0861,4.84,0.629,4.37
ATATGTAGGTCATCGGGTCATTCAGTTTGCGCAT,6.61,5.82,4.84,4.74,1.76,6.46,8.12,6.72,8.81,8.44,8.83,6.46,6.66,5.23,5.5,8.57,6.32,2.05,4.65
AGTAAAAGTTCACTAGGTAACGTAAGATTCAGCT,4.14,4.44,3.1,2.6,1.17,4.32,5,2.09,4.23,2.43,4.33,0.938,1.34,2.48,3.04,2.08,2.39,1.61,4.39
CCTTACGGGTCAGGAGGTTATAGCACGACGAGCG,4.11,3,0.272,2.52,-0.12,4.49,4.07,1.19,2.57,1.26,2.77,0.0175,-0.373,1.97,2.86,0.19,4.14,0.79,3.63
ATCGAAAGGTCGTGACGTGAGTATACAGAAAGGC,5.34,3.84,-0.0538,3.03,0.128,4.8,3.82,1.41,2.77,-0.00761,1.68,1.56,0.662,1.61,2.98,0.0582,3.7,0.369,3.74
ATATGTAGGTTAGCTGGGGTCATTCCGACTAGGC,4.03,5.97,3.23,4.79,1.3,5.14,5.12,2.35,4.36,6.8,5.93,1.65,0.994,3.16,6.18,3.73,5.3,0.761,2.99
ACTCGGAGGATAAAGGTCAGAGCTACGCCAGTGA,3.3,3.42,1.27,2.83,0.273,4.23,6.4,5,6.8,0.595,3.02,-0.0489,0.296,4.61,3.25,0.221,4.24,2.08,4.01
